Shown are actives, neighbours in structure and some others; about 6.6% of the full set was active somewhere.
Gli-Sufu block: Gli-Sufu pathway antagonism | Sufu-KO-LIGHT fibroblasts, Gli luciferase reporter luminescence | AID 588413 | inhibition, % at 5 µM | actives 0.74% (n = 340,000);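 active means inhibition above about 55%, limit read from the data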
GRIN3A LBD mod: NR3A (human) ligand-binding domain modulation. actives 2.5% (n = 340,000). NR3A LBD differential scanning fluorimetry, Tm shift; 0% = protein alone, 100% = glycine-bound protein. AID 1259313. Tm shift relative to glycine control, % at 25 µM;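 active means melting temperature shift of at least 10% of the positive control shift, at one fixed dose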
Beta cell apopt: blocks beta cell apoptosis. INS-1E cytokine-induced death, ATP luminescence, 48 h; percent of positive-control rescue, neutral wells zero. protection from apoptosis, % (no concentration beside the values). actives 0.8% (n = 300,000). AID 435005;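 active means Every replicate reaches about 75%, or at least half do and their mean reaches it too, limit read from the data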;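 further: higher means more ATP so stronger rescue from cytokine killing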
Mdm2 MdmX PPI: inhibitors of human Mdm2/MdmX interaction; AID 485346; inhibition, % at 8 µM; actives 3% (n = 330,000); O15151+Q00987; SaOS-2 split-luciferase Mdm2/MdmX complementation, luminescence;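 active means inhibition of at least 50% at 8 µM in the primary screen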
Target sequence (O15151 whole entry, looked up): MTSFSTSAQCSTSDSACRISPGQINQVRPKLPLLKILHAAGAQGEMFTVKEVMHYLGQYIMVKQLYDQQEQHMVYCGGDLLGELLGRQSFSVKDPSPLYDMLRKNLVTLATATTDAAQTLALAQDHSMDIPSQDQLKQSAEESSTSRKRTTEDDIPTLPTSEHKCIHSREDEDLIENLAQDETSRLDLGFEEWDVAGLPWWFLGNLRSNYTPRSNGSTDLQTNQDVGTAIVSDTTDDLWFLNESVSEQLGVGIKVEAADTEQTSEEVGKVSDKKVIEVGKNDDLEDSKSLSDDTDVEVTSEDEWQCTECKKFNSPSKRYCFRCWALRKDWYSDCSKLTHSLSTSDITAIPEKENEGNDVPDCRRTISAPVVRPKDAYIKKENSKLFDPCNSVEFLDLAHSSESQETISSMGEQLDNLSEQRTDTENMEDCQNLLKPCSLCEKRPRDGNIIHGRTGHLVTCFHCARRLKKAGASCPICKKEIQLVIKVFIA
Target sequence (Q00987 whole entry, looked up): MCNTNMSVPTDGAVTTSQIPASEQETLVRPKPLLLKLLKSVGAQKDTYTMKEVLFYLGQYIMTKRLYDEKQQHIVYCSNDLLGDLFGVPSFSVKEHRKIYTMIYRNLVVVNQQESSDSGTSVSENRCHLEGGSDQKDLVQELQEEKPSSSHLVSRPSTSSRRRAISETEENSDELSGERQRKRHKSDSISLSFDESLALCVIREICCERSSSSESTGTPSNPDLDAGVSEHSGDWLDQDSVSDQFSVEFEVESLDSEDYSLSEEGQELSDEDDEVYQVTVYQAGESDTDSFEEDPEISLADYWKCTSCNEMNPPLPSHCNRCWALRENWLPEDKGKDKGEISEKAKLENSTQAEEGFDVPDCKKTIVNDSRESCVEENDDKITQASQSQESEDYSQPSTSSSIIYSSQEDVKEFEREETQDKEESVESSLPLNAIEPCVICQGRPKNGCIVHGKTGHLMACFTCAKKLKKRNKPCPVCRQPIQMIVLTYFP
CSC inhib: blocks cancer stem cells. cancer stem cell-like cells viability, luminescence. inhibition, % at 7.5 µM. actives 1.1% (n = 300,000); in the data active means inhibition above about 75%; tested in HMLE shEcad cells
MPTP inh: inhibitors of mitochondrial permeability transition pore. isolated mouse mitochondria, Ca2+ swelling absorbance, 30 min. inhibition, % at 10 µM. actives 1.4% (n = 360,000). AID 602449;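 active means inhibition of 50% or more, scaled per plate between neutral and stimulator controls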
Mdm2-MdmX conf: confirmation of human Mdm2/MdmX interaction inhibitors; actives 55% (n = 10,000); Mdm2-MdmX binding, luminescent assay; shares compounds with Mdm2 MdmX PPI; inhibition, % at 8 µM; in the data active means inhibition above about 40%
Full FLuc ctr: inhibits full-length luciferase, flagging false Mdm2/MdmX hits; SaOS-2 full-length luciferase counterscreen, luminescence; inhibition, % at 8 µM; actives 77% (n = 6,200); shares compounds with Mdm2 MdmX PPI;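 active means mean inhibition at 8 µM reaching about 37%, which flags the compound as non-specific, limit read from the data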;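 further: p53-null SaOS-2 cells with luciferase driven by a doxycycline-inducible promoter; compound on cells about two nights before reading with doxycycline added after day one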
Large screens that a line does not name were inactive (follow-up assays come after a bar, where shown).

CCCOc1ccc(Cl)cc1/C=C1/C(=O)ON=C1C	none
O=[N+]([O-])c1cccc(-c2cc(-c3cc(Br)ccc3O)[nH]n2)c1	GRIN3A LBD mod 13, Mdm2 MdmX PPI 93, CSC inhib 97 (no result: Beta cell apopt) | Mdm2-MdmX conf 80 | Full FLuc ctr 59
COc1ccc(/C=N\NC(=O)c2sccc2C)cc1Cn1nc(C)cc1C	Mdm2 MdmX PPI 59 | Mdm2-MdmX conf 64 | Full FLuc ctr 73
O=S(=O)(O)c1cccc2c(N=Nc3ccc(O)c4ncccc34)cccc12	none (no result: Mdm2 MdmX PPI)
CC(C)CC(NS(=O)(=O)c1ccccc1)C(=O)O (stereo not given)	none
Cc1ccc(CN=C(N)Nc2nc(C)cc(C)n2)cc1	Mdm2 MdmX PPI 68 | Mdm2-MdmX conf 59 | Full FLuc ctr 63
CCOC(=O)c1ccc(NC(=S)N(CCCN2CCCC(C)C2)Cc2ccco2)cc1 (stereo not given)	none
COc1ccc(Cl)cc1NC(=O)CN(C)CC(=O)Nc1ccccc1N1CCOCC1	Mdm2 MdmX PPI 58 | Mdm2-MdmX conf 55 | Full FLuc ctr 65
CN(c1ccc(OCC(=O)OCc2nnc(-c3ccccc3)o2)cc1)S(=O)(=O)c1ccc(Cl)cc1	none
CCOCc1cc(CN2CCC(n3nccc3NC(=O)C3CC3)CC2)ccc1OC	none (no result: Beta cell apopt, CSC inhib)
N=c1c2c(-c3ccccc3)c(-c3ccccc3)n(Cc3ccco3)c2ncn1Cc1ccccc1	Beta cell apopt 91, Mdm2 MdmX PPI 100, CSC inhib 110 | Mdm2-MdmX conf 62 | Full FLuc ctr inactive
CC(=O)c1c(C)[nH]c(C(=O)CSc2nnc(-c3ccccc3)n2Cc2ccc3c(c2)OCO3)c1C	Mdm2 MdmX PPI 77 | Mdm2-MdmX conf inactive
C=CCNc1nc2c(c(=O)[nH]c(=O)n2C)n1CC(O)COc1ccc2ccccc2c1 (stereo not given)	Mdm2 MdmX PPI 58.6 (no result: Beta cell apopt, CSC inhib) | Mdm2-MdmX conf inactive
COc1cc(/C=N/NC(=O)CCC(=O)Nc2ccc(Br)cc2)ccc1O	none
O=C(N/N=C/c1c(O)ccc2ccccc12)c1ccc(Br)o1	Gli-Sufu block 66, Beta cell apopt 102, Mdm2 MdmX PPI 87, CSC inhib 156 | Mdm2-MdmX conf 81 | Full FLuc ctr 54
Cc1ccc(C2=NC(C(F)(F)F)(C(F)(F)F)c3c(n(-c4ccc(F)cc4)c(=O)[nH]c3=O)N2)cc1	none
CCOC(=O)c1sc(NC(C)=O)cc1C	none
COc1cc(OC)cc(C(=O)Nc2cccc3cccnc23)c1	none
O=C(NCc1ccccc1)C1=C[C@H](C2CCCCC2)C[C@H](OCc2ccc(CO)cc2)O1	Mdm2 MdmX PPI 51 | Mdm2-MdmX conf 63 | Full FLuc ctr 60
CC(C)C(=O)OC/C(O)=C(\C#N)c1nc2ccccc2[nH]1	none (no result: CSC inhib)
Cc1cccc(C)c1NC(=O)C1c2ccccc2OCC(=O)N1Cc1cccnc1 (stereo not given)	none (no result: Gli-Sufu block, GRIN3A LBD mod, Beta cell apopt, Mdm2 MdmX PPI, CSC inhib)
CCOc1ccc(NC(=O)CCCOc2cc(=O)n(C)c3ccccc23)cc1	Mdm2 MdmX PPI 52 | Mdm2-MdmX conf inactive
CN(c1ccccc1)S(=O)(=O)c1ccc(NC(=O)c2nc(S(C)(=O)=O)ncc2Cl)cc1	Beta cell apopt 99, Mdm2 MdmX PPI 98 | Mdm2-MdmX conf 100 | Full FLuc ctr 51
COc1cc(C(=O)NNC(=O)c2ccc3ccccc3n2)cc(OC)c1OC	none
O=C(c1cnccn1)N1CCCC(N2CCN(c3cccc(Cl)c3)CC2)C1 (stereo not given)	none
O=C(CC1C[C@H](C(=O)N2CCCCC2)[C@@]2(CCc3ccccc3)c3[nH]c4ccccc4c3CCN2C1=O)NCCC1=CCCCC1 (stereo not given in full)	Mdm2 MdmX PPI 79 (no result: CSC inhib) | Mdm2-MdmX conf inactive
CCOc1ccccc1NC(=O)c1sc2nc(C)nc(N3CCOCC3)c2c1C	none
O=C1c2ccccc2C(=O)N1/N=C/c1ccc(O)c(O)c1O	none (no result: Beta cell apopt, Mdm2 MdmX PPI, CSC inhib)
COc1ccccc1N(CC(O)COc1ccccc1C)S(=O)(=O)c1ccccc1 (stereo not given)	none
CCC(C)Nc1nc(N)c([N+](=O)[O-])c(Nc2ccccc2OC)n1 (stereo not given)	Mdm2 MdmX PPI 59 | Mdm2-MdmX conf inactive
